Measured values: the supplement of paper PMC13094657
Counter-ions that a name gives are not always drawn. ± gives the standard deviation of the averaged measurements.

Tests used:
MDA-MB-231 [1] = test: cell viability relative to vehicle unstimulated control (fraction); higher = more viable cells; conditions: pre-treatment time: 18 h then 24 h IFNg/TNF
MDA-MB-231 [2] = test: kynurenine production, fold change vs DMSO IFNg/TNF control; higher = more kynurenine produced (less inhibition); conditions: pre-treatment time: 18 h then 24 h IFNg/TNF
How it was run: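 MDA-MB-231 cells (7 × 10^4/well, 96-well plates, seeded 24 h earlier) were pre-treated 18 h with each natural product in 0.1% DMSO, then stimulated 24 h with IFNγ (1 U/ml) and TNF (6.25 ng/ml) at 37°C. Supernatant kynurenine was read at 492 nm after trichloroacetic acid and p-dimethylaminobenzaldehyde treatment, against 0–100 μM standards. Kynurenine production is the fold change over cytokine-stimulated vehicle wells on the same plate, averaged over duplicate plates in the first screening round.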
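Wherever cell viability relative to vehicle unstimulated control is given: viability of the cells left after supernatant collection, read with Deep Blue dye added for 4 h, as absorbance at 570 nm minus 600 nm.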

Row | SMILES | cell viability (MDA-MB-231 [1]) | kynurenine production (MDA-MB-231 [2])
1 | CC1=CCC2CC1C2(C)C (stereo not drawn) [(-)-α-Pinene] (compound dose: 10 uM) | 1.01 ± 0.035 | 1.21 ± 0.14
2 | C=C1CCC[C@]2(C)C[C@@H]3OC(=O)C(C)=C3C[C@@H]12 [Atractylenolide II] (compound dose: 10 uM) | 1.03 ± 0.018 | 1.06 ± 0.041
3 | C=C1C[C@]23C[C@@]1(O)CC[C@H]2[C@@]12C=C[C@H](O)[C@@](C)(C(=O)O1)[C@H]2[C@@H]3C(=O)O [Gibberellic acid] (compound dose: 10 uM) | 0.951 ± 0.013 | 0.799 ± 0.11
4 | C=C1C(=O)O[C@H]2[C@H]1CC/C(C)=C/CC[C@@]1(C)O[C@@H]21 [Parthenolide] (compound dose: 10 uM) | 0.933 ± 0.034 | 0.309 ± 0.064
5 | C[C@H](C[C@H](O)[C@H]1OC1(C)C)C1=C2C[C@H](O)[C@H]3[C@@]4(C)CCC(=O)C(C)(C)[C@@H]4CC[C@]3(C)[C@@]2(C)CC1 [Alisol B] (compound dose: 10 uM) | 0.865 ± 0.13 | 1.0307 ± 0.00045
6 | C[C@@H]1CC[C@H]2[C@@H](C)C(=O)O[C@@H]3O[C@@]4(C)CC[C@@H]1[C@]32O4 [Deoxyartemisinin] (compound dose: 10 uM) | 1.28 ± 0.3 | 0.8521 ± 0.0034
7 | O=C1O[C@H]2[C@@H]3OC(=O)c4cc(O)c(O)c(O)c4-c4c(O)c(O)c5oc(=O)c6c(c(O)c(O)c7oc(=O)c4c5c76)-c4c(cc(O)c(O)c4O)C(=O)OC[C@H]3OC(O)[C@@H]2OC(=O)c2cc(O)c(O)c(O)c2-c2c1cc(O)c(O)c2O (mixture of isomers) [Punicalagin] (compound dose: 10 uM) | 1.001 ± 0.0011 | 0.1 ± 0.0087
8 | CC12CCC(C1)C(C)(C)C2O (stereo unspecified) [Fenchyl alcohol] (compound dose: 10 uM) | 1.03 ± 0.041 | 0.817 ± 0.31
9 | O=C(O)C1=CO[C@@H](O[C@@H]2O[C@H](CO)[C@@H](O)[C@H](O)[C@H]2O)[C@@H]2C(CO)=CC[C@H]12 [Geniposidic acid] (compound dose: 10 uM) | 1.02 ± 0.015 | 0.715 ± 0.065
10 | C[C@@]12CCc3occc3[C@H]1CC[C@@]13C[C@@H](CC[C@H]12)[C@@](O)(CO)C3 [Cafestol] (compound dose: 10 uM) | 1.03 ± 0.067 | 0.75 ± 0.4
11 | C[C@@H]1O[C@@H](O[C@H]2[C@H](O[C@H]3CC[C@@]4(C)[C@@H](CC[C@]5(C)[C@@H]4CC=C4[C@@H]6CC(C)(C)CC[C@]6(C(=O)O[C@@H]6O[C@H](CO[C@@H]7O[C@H](CO)[C@@H](O[C@@H]8O[C@@H](C)[C@H](O)[C@@H](O)[C@H]8O)[C@H](O)[C@H]7O)[C@@H](O)[C@H](O)[C@H]6O)CC[C@]45C)[C@]3(C)CO)OC[C@H](O)[C@@H]2O)[C@H](O)[C@H](O)[C@H]1O [Hederacoside C] (compound dose: 10 uM) | 1.05 ± 0.024 | 1.25 ± 0.18
12 | O=C(/C=C/c1ccc(O)c(O)c1)O[C@H](Cc1ccc(O)c(O)c1)C(=O)O [Rosmarinic acid] (compound dose: 10 uM) | 1.11 ± 0.14 | 0.908 ± 0.18
13 | C[C@@H]1CC[C@]2(C)CC[C@]3(C)C(=CC(=O)C4[C@@]5(C)CC[C@@H](O)[C@](C)(C(=O)O)C5CC[C@]43C)C2[C@H]1C (stereo partly drawn) [11-Keto-beta-boswellic acid] (compound dose: 10 uM) | 0.949 ± 0.013 | 0.94 ± 0.12
14 | C=C(C)C1CC=C(C)[C@@H](O)C1 (single isomer, unassigned; (-)) [(-)-carveol (mixed)] (compound dose: 10 uM) | 0.985 ± 0.086 | 1.02 ± 0.019
15 | C/C1=C/CC[C@H](C)C(=O)C[C@@H](C(C)C)C(=O)C1 [Curdione] (compound dose: 10 uM) | 0.926 ± 0.015 | 1.02 ± 0.059
16 | COC(=O)[C@]1(C)CC[C@]2(C(=O)O[C@@H]3O[C@H](CO)[C@@H](O)[C@H](O)[C@H]3O)CC[C@]3(C)C(=CC[C@@H]4[C@@]5(C)C[C@H](O)[C@H](O[C@@H]6OC[C@@H](O[C@@H]7O[C@H](CO)[C@@H](O)[C@H](O)[C@H]7O)[C@H](O)[C@H]6O)[C@@](C)(CO)C5CC[C@]43C)[C@H]2C1 (stereo partly specified) [Esculentoside H] (compound dose: 10 uM) | 0.984 ± 0.043 | 0.825 ± 0.099
17 | C[C@H](CC[C@@H](O[C@@H]1O[C@H](CO)[C@@H](O)[C@H](O)[C@H]1O)C(C)(C)O)[C@H]1CC[C@@]2(C)[C@@H]3CC=C4[C@@H](CC[C@H](O)C4(C)C)[C@]3(C)[C@H](O)C[C@]12C [Mogroside I A1] (compound dose: 10 uM) | 0.881 ± 0.068 | 0.921 ± 0.21
18 | C=C1C(=O)O[C@@H]2C[C@@]3(C)CCCC(=C)[C@@H]3C[C@H]12 [Isoalantolactone] (compound dose: 10 uM) | 0.951 ± 0.082 | 0.255 ± 0.077
19 | CN1CCC[C@H]1c1cccnc1 [(-)-nicotine] (compound dose: 10 uM) | 0.978 ± 0.08 | 1.04 ± 0.11

Row | SMILES | cell viability (MDA-MB-231 [1]) | kynurenine production (MDA-MB-231 [2])
20 | CC(=O)OC(C)(C)CCC(=O)[C@](C)(O)[C@H]1[C@H](O)C[C@@]2(C)[C@@H]3CC=C4[C@@H](C[C@H](O)[C@@H](O)C4(C)C)[C@]3(C)C(=O)C[C@]12C [Cucurbitacin IIa] (compound dose: 10 uM) | 0.939 ± 0.036 | 0.778 ± 0.07
21 | C=C1CC[C@@H]2[C@](C)(CO[C@@H]3O[C@H](CO)[C@@H](O)[C@H](O)[C@H]3O)CCC[C@@]2(C)[C@@H]1CCC1=CCOC1=O [Neoandrographolide] (compound dose: 10 uM) | 0.953 ± 0.034 | 0.893 ± 0.012
22 | COC(=O)C1=CO[C@@H](O[C@@H]2O[C@H](CO)[C@@H](O)[C@H](O)[C@H]2O)[C@@H]2[C@@H](C)[C@@H](O)C[C@H]12 [Loganin] (compound dose: 10 uM) | 1.05 ± 0.041 | 1.02 ± 0.18
23 | CC1(C)CCC[C@](C)([C@H]2CC[C@]3(C)[C@@H]2[C@H](O)C[C@@H]2[C@@]4(C)CC[C@H](O)C(C)(C)[C@@H]4CC[C@]23C)O1 [Panaxadiol] (compound dose: 10 uM) | 1.04 ± 0.013 | 0.719 ± 0.088
24 | C[C@H]1O[C@@H](O[C@H]2[C@@H](O)C[C@H](O[C@H]3[C@@H](O)C[C@H](O[C@H]4CC[C@@]5(C)[C@H](CC[C@@H]6[C@@H]5C[C@@H](O)[C@]5(C)[C@@H](C7=CC(=O)OC7)CC[C@]65O)C4)O[C@@H]3C)O[C@@H]2C)C[C@H](O)[C@@H]1O [Digoxin] (compound dose: 10 uM) | 0.543 ± 0.066 | 0.103 ± 0.071
25 | CC(C)=CCC[C@@](C)(O)[C@H]1CC[C@]2(C)[C@@H]1[C@H](O)C[C@@H]1[C@@]3(C)CC[C@H](O)C(C)(C)[C@@H]3CC[C@]12C [(20R)-Protopanaxadiol] (compound dose: 10 uM) | 0.9532 ± 0.0069 | 0.793 ± 0.14
26 | CC1CCC2(O)C(C)(C)C3CCC2(C)C1C3 (stereo unspecified) [Patchouli alcohol] (compound dose: 10 uM) | 0.994 ± 0.013 | 1.04 ± 0.064
27 | CC(C)=CCC[C@](C)(O)[C@H]1CC[C@]2(C)[C@@H]1[C@H](O)C[C@@H]1[C@@]3(C)CC[C@H](O)C(C)(C)[C@@H]3[C@@H](O[C@@H]3O[C@H](CO)[C@@H](O)[C@H](O)[C@H]3O[C@@H]3O[C@@H](C)[C@H](O)[C@@H](O)[C@H]3O)C[C@]12C [Ginsenoside Rg2] (compound dose: 10 uM) | 1.01 ± 0.095 | 0.974 ± 0.061
28 | C=C1CC[C@@H]2[C@](C)(CO)[C@H](O)CC[C@@]2(C)[C@H]1C/C=C1\C=COC1=O [Dehydroandrographolide] (compound dose: 10 uM) | 0.984 ± 0.032 | 0.754 ± 0.058
29 | C[n+]1cccc(C(=O)[O-])c1 [Trigonelline hydrochloride] (compound dose: 10 uM) | 0.913 | 0.906 ± 0.16
30 | C=C1[C@@H]2CC[C@@H]3[C@](C2)(C(=O)[C@@H](O)[C@@H]2C(C)(C)[C@H]4CC(=O)[C@@]32CO4)[C@@H]1OC(C)=O [Maoecrystal A] (compound dose: 10 uM) | 0.9322 ± 0.0011 | 0.8659 ± 0.0031
31 | C[C@@H]1O[C@@H](O[C@H]2[C@H](O[C@H]3CC[C@@]4(C)[C@@H](CC[C@]5(C)[C@@H]4CC=C4[C@@H]6CC(C)(C)CC[C@]6(C(=O)O)CC[C@]45C)[C@]3(C)CO)OC[C@H](O[C@@H]3O[C@H](CO)[C@@H](O)[C@H](O)[C@H]3O)[C@@H]2O)[C@H](O)[C@H](O)[C@H]1O [Pulsatilla saponin D] (compound dose: 10 uM) | 0.145 ± 0.0044 | 0.141 ± 0.07
32 | CC1(C)CC[C@]2(CO)CC[C@]3(C)C(=CC[C@@H]4[C@@]5(C)CC[C@H](O)C(C)(C)[C@@H]5CC[C@]43C)[C@@H]2C1 [Erythrodiol] (compound dose: 10 uM) | 1.08 ± 0.031 | 0.842 ± 0.14
33 | C[C@H]1[C@@H](O)O[C@@H]2O[C@@]3(C)CC[C@H]4[C@H](C)CC[C@@H]1[C@@]24OO3 [Dihydroartemisinin] (compound dose: 10 uM) | 0.978 ± 0.069 | 0.688 ± 0.12
34 | O=c1c(O)c(-c2ccc(O)cc2)oc2cc(O)cc(O)c12 [Kaempferol] (compound dose: 10 uM) | 0.969 ± 0.079 | 0.672 ± 0.023
35 | CC(=O)OC/C=C(\C)CCC=C(C)C [Geranyl acetate] (compound dose: 10 uM) | 1.01 ± 0.065 | 0.882 ± 0.039
36 | CC1=C[C@H]2[C@@H](CC1)[C@H](C)CC[C@H]2[C@@H](C)C(=O)O [Dihydroartemisinic acid] (compound dose: 10 uM) | 1.107 ± 0.0025 | 0.998 ± 0.035
37 | COc1ccc2cc1Oc1ccc(cc1)C[C@H]1c3cc(c(OC)cc3CCN1C)Oc1c(OC)c(OC)cc3c1[C@H](C2)N(C)CC3 [Tetrandrine] (compound dose: 10 uM) | 1.047 ± 0.0084 | 1.11 ± 0.024
38 | C[C@@]12C[C@@]3(O)O[C@@H](O1)[C@]1(COC(=O)c4ccccc4)[C@@H]3C[C@]12O[C@@H]1O[C@H](COC(=O)c2ccccc2)[C@@H](O)[C@H](O)[C@H]1O [Benzoylpaeoniflorin] (compound dose: 10 uM) | 0.956 ± 0.034 | 0.893 ± 0.11
